Results on seven compounds are retold here after PubChem BioAssay (Tox21).

Several values for one entry are separate records, joined by “and”; a condition that tells them apart may be missing. Identical values can stand only once. Some compounds were tested as several samples or in several runs, with calls that do not always agree. Activity calls are given as the source filed them. Unless noted, calls follow the shape of the dose curve; as a rule, active = well fitted curve in the direction sought with a large enough effect in the repeat runs; inconclusive = weak or mixed curves; inactive = no such curve, though single readings can be large; an effect the other way counts as inactive or inconclusive.

Assay [1] can be described thus: qHTS assay to identify small molecule antagonists of the thyroid receptor (TR) signaling pathway (AID 743065). Also: nearly all actives have a fitted effect of over 55% in size. Also: potency is read from the fitted curve at half-maximal effect. In a few lines:
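GH3.TRE-Luc rat pituitary cells (two TREs driving luciferase) were dosed with compound, then stimulated with 1 nM T3 (final) for 23.5 h at 37 C. ONE-Glo luminescence was the read-out, with CellTiter-Fluor fluorescence as the cytotoxicity counter-screen.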
A general note: qHTS replaces the single test concentration by a dilution series.

Assay [2] relates to thyroid hormone receptor (rat, GH3 cells). The experiment in a line: qHTS assay to identify small molecule agonists of the thyroid receptor (TR) signaling pathway (AID 743066; calls by dose curve).
Assay [3] deals with Estrogen receptor (Homo sapiens) (UniProt P03372). Briefly: qHTS assay to identify small molecule antagonists of the estrogen receptor alpha (ER-alpha) signaling pathway (AID 743069; active = well fitted curve in the direction sought with a large enough effect in the signal ratio in the repeat runs, not every such curve was filed as active; inconclusive = weak or mixed curves, or effect the other way; inactive = no such curve, though single readings can be large or run the other way; the % refers to the signal ratio). In a few lines: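 HEK293 ER-alpha-UAS-bla GripTite cells, held overnight in 2% charcoal-stripped FBS, 5,000 cells/well, preincubated 4 h, then compound plus 17beta-estradiol for 18 h at 37C. Beta-lactamase read by LiveBLAzer B/G FRET substrate, 2 h at room temperature.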
Estrogen receptor (Homo sapiens), sequence (P03372 whole entry, looked up): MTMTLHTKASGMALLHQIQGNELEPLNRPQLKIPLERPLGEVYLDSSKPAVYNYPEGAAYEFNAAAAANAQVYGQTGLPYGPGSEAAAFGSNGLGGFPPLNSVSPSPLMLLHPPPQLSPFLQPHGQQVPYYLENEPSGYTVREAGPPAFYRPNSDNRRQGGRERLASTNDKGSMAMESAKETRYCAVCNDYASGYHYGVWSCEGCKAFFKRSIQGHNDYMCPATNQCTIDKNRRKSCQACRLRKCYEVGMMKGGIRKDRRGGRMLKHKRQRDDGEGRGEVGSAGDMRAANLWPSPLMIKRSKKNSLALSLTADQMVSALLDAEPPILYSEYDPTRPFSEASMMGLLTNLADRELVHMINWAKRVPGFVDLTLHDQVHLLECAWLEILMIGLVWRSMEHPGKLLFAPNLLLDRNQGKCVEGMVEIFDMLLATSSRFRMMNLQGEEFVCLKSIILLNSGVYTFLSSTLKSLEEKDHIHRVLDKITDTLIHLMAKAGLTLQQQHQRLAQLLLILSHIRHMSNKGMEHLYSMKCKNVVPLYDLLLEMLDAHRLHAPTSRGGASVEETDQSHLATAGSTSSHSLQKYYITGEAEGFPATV

Assay [4] is described as follows: qHTS assay to identify small molecule antagonists of the estrogen receptor alpha (ER-alpha) signaling pathway - cell viability counter screen (AID 743074; calls by dose curve;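 also: HEK293 cells carrying ER-alpha-UAS-bla reporter stimulated with 17beta-estradiol; nearly all actives have a fitted effect of over 45% in size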).
Assay [5] addresses Estrogen receptor (Homo sapiens) (UniProt P03372). Briefly: qHTS assay to identify small molecule agonists of the estrogen receptor alpha (ER-alpha) signaling pathway (AID 743075; calls by dose curve; also: potency is read from the fitted curve at half-maximal effect).
The target is the same in assay [6]. The experiment in a line: qHTS assay to identify small molecule agonists of the estrogen receptor alpha (ER-alpha) signaling pathway using the BG1 cell line (AID 743079). Also: nearly all actives have a fitted effect of over 20% in size. Also: potency is read from the fitted curve at half-maximal effect.
The nature of assay [7]: qHTS assay to identify small molecule antagonists of the estrogen receptor alpha (ER-alpha) signaling pathway using the BG1 cell line (AID 743080; calls by dose curve;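 also: BG1 cells stimulated with 17beta-estradiol alongside compound; series mostly up to about 70 µM; nearly all actives have a fitted effect of over 25% in size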). In a few lines: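 Luciferase inhibition measured with ONE-Glo after 30 min at RT in BG1Luc4E2 cells given test compounds and 17beta-estradiol for 21.5 h at 37 C; CellTiter-Fluor viability read in the same wells beforehand.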
Assay [8] can be described thus: qHTS assay to identify small molecule antagonists of the estrogen receptor alpha (ER-alpha) signaling pathway using the BG1 cell line - cell viability counter screen (AID 743081).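 Also: compound given together with 17beta-estradiol as the ER stimulus; nearly all actives have a fitted effect of over 45% in size.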 Also: potency is read from the fitted curve at half-maximal effect.
The target of a further assay is Aromatase (Homo sapiens) (UniProt P11511). The experiment in a line: qHTS assay to identify aromatase inhibitors (AID 743083). Also: series mostly up to about 70 µM; nearly all actives have a fitted effect of over 55% in size.
Aromatase (Homo sapiens), sequence (P11511 whole entry, looked up): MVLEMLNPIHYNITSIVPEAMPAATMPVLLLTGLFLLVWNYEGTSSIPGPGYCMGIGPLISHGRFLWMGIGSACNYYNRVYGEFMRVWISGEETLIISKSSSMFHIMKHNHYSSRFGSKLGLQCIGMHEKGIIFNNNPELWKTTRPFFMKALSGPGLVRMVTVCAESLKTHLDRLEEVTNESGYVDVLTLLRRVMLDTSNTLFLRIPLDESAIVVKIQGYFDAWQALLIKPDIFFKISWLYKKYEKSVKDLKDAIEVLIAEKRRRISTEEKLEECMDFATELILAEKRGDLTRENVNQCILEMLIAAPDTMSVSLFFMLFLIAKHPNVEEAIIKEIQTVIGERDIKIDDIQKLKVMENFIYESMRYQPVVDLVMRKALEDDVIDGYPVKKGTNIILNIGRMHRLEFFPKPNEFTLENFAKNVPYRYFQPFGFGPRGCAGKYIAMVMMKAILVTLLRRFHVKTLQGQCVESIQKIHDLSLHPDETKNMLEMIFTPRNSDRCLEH
A short description of assay [9]: qHTS assay to identify aromatase inhibitors - cell viability counter screen (AID 743084).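 Also: cells stimulated with testosterone during compound exposure; nearly all actives have a fitted effect of over 55% in size.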 Also: potency is read from the fitted curve at half-maximal effect.
A short description of assay [10]: qHTS assay to identify small molecule that activate the aryl hydrocarbon receptor (AhR) signaling pathway - cell viability counter screen (AID 743086). Also: nearly all actives have a fitted effect of over 45% in size. Also: potency is read from the fitted curve at half-maximal effect. In a few lines:
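HepG2-AhR-luc (HG2L7.5c1) cells, 4000/well, treated 24 h at 37 C with compound; viability measured as CellTiter-Fluor fluorescence after 30 min in the same wells as the luciferase read.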

Assay [11] has as its target Peroxisome proliferator-activated receptor gamma (Homo sapiens) (UniProt P37231). Briefly: qHTS assay to identify small molecule agonists of the peroxisome proliferator-activated receptor gamma (PPARg) signaling pathway (AID 743094; active = well fitted activation curve with a large enough effect in the signal ratio in the repeat runs, not every such curve was filed as active; inconclusive = weak or mixed curves, or effect the other way; inactive = no such curve, though single readings can be large or run the other way; the % refers to the signal ratio). In a few lines: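 Beta-lactamase FRET fluorescence was the read-out after a 1 h room-temperature substrate step, following 17 h compound treatment at 37C of HEK293H cells expressing a UAS-driven bla reporter responsive to PPARg.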

Assay [12] has the same target. Briefly: qHTS assay to identify small molecule antagonists of the peroxisome proliferator-activated receptor gamma (PPARg) signaling pathway (AID 743191; calls by dose curve; also: series mostly up to about 63 µM; nearly all actives have a fitted effect of over 30% in size). In a few lines: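 GeneBLAzer PPARg UAS-bla HEK293H cells, 5 h post-plating, exposed to compounds 17 h at 37C. LiveBLAzer B/G FRET substrate added for 1 h at room temperature; beta-lactamase reporter read by fluorescence intensity.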

Assay [13] is described as follows: qHTS assay to identify small molecule antagonists of the peroxisome proliferator-activated receptor gamma (PPARg) signaling pathway - cell viability counter screen (AID 743194). Also: nearly all actives have a fitted effect of over 55% in size. The conditions noted are these: Potency: co-treated with 50 nM rosiglitazone unless noted. In a few lines:
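Cytotoxicity counter screen in PPARg-bla HEK293H cells, same wells as reporter assay. Compounds plus 50 nM rosiglitazone (final) for 17 h at 37 C, then viability read by CellTiter-Glo luminescence.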

The nature of assay [14]: qHTS assay for small molecule agonists of the antioxidant response element (ARE) signaling pathway (AID 743202; active = well fitted activation curve with a large enough effect in the signal ratio in the repeat runs, not every such curve was filed as active; inconclusive = weak or mixed curves, or effect the other way; inactive = no such curve, though single readings can be large or run the other way; the % refers to the signal ratio; also: potency is read from the fitted curve at half-maximal effect). In a few lines: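 ARE-bla HepG2 cells (beta-lactamase reporter under the antioxidant response element), plated 5 hours, then exposed to compounds 16 hours at 37 C. LiveBLAzer B/G FRET substrate added for 2 hours at room temperature; fluorescence intensity read.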

A short description of assay [15]: qHTS assay for small molecule agonists of the antioxidant response element (ARE) signaling pathway - cell viability counter screen (AID 743203; calls by dose curve; also: nearly all actives have a fitted effect of over 55% in size). In a few lines:
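HepG2 cells carrying ARE-driven beta-lactamase; 2,000 cells/well; 5 hrs plating; compound pinned from DMSO; 16 hrs 37C/5% CO2; CellTiter-Glo added; 30 min RT; luminescence.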

Assay [16] can be described thus: qHTS assay for small molecule activators of the heat shock response signaling pathway - cell viability counter screen (AID 743209). Also: nearly all actives have a fitted effect of over 50% in size. In a few lines:
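Luminescence from CellTiter-Glo, added after the beta-lactamase FRET read, gave the viability signal. Cells were HSE-bla HeLa treated with DMSO-dissolved compounds for 5 h at 37 C following overnight plating.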

A short description of assay [17]: qHTS assay to identify small molecule agonists of the peroxisome proliferator-activated receptor delta (PPARd) signaling pathway - cell viability counter screen (AID 743211). Also: nearly all actives have a fitted effect of over 55% in size. Also: potency is read from the fitted curve at half-maximal effect. In a few lines:
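In the same wells used for beta-lactamase reporter measurement, cytotoxicity is scored by CellTiter-Glo. HEK293H PPARd-bla cells receive compound for 17 h at 37C following a 5 h settling period.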

Assay [18] has as its target Aryl hydrocarbon receptor (Homo sapiens) (UniProt P35869). The experiment in a line: qHTS assay to identify small molecule that activate the aryl hydrocarbon receptor (AhR) signaling pathway (AID 743085). Also: nearly all actives have a fitted effect of over 15% in size. Also: potency is read from the fitted curve at half-maximal effect.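 As to activation: HG2L7.5c1 human HepG2 liver cells with stably integrated DRE-driven firefly reporter; series mostly up to about 70 µM.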 In a few lines: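 Stably transfected human liver carcinoma cells (HG2L7.5c1; 20 DRE-firefly luciferase) were incubated 5 h, dosed, and kept 24 h at 37C. Agonism was scored from increased luciferase luminescence.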

Assay [19] can be described thus: qHTS assay for small molecule activators of the heat shock response signaling pathway (AID 743210; active = well fitted activation curve with a large enough effect in the signal ratio in the repeat runs, with a control signal flat, not every such curve was filed as active; inconclusive = weak or mixed curves; the % refers to the signal ratio; also: series mostly up to about 63 µM). In a few lines:
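HSE-bla HeLa cells (beta-lactamase reporter under heat shock response elements), plated overnight, then exposed to compounds 5 h at 37 C; LiveBLAzer B/G FRET substrate added, 2.5 h at room temperature, fluorescence intensity read.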

Peroxisome proliferator-activated receptor gamma (Homo sapiens), sequence (P37231 whole entry, looked up): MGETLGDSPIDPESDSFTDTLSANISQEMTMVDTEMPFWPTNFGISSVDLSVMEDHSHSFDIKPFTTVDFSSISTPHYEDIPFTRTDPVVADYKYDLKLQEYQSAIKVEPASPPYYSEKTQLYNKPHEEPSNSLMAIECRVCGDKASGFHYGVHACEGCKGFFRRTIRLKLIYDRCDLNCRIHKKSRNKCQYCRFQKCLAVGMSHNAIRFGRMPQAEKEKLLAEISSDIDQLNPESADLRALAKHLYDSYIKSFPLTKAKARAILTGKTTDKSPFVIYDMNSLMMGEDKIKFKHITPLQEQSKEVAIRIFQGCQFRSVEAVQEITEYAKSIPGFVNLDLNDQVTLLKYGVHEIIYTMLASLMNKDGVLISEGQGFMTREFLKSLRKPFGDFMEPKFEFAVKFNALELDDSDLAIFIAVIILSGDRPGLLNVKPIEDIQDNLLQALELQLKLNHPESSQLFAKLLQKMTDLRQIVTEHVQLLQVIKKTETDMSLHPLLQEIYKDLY
Aryl hydrocarbon receptor (Homo sapiens), sequence (P35869 whole entry, looked up): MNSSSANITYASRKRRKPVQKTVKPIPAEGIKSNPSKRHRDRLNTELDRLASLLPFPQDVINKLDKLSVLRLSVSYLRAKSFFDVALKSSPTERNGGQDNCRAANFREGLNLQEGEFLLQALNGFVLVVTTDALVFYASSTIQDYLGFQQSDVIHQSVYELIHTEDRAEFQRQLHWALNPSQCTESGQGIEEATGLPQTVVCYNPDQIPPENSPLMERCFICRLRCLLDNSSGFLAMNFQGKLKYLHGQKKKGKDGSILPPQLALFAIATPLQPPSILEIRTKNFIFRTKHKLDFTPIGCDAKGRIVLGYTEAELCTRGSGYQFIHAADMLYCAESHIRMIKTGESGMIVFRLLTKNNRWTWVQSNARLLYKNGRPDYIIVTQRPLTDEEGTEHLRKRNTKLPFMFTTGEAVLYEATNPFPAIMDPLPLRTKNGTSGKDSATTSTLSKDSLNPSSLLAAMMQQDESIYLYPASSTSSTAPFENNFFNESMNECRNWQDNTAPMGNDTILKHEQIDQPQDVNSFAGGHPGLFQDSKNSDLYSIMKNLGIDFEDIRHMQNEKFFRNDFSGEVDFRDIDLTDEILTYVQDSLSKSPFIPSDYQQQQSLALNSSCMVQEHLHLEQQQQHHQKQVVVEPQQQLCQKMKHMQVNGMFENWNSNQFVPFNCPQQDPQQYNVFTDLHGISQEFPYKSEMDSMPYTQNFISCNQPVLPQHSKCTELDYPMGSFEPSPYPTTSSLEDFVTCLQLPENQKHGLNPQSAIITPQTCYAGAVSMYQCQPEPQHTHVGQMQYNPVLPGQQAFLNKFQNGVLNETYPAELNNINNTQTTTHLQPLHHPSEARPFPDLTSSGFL

With `CCCCCCOC(=O)c1ccccc1C(=O)OCCCCCC`, the Potency result in [1], in [2], in assay [3], in assay [4], in assay [5] and in [6] was “inactive” throughout. The Potency entry (in assay [7]; in [8]; in the assay with Aromatase (Homo sapiens); in [9]; in assay [10]; in [11]) was “inactive” each time. Also, the Potency entry in assay [12], in [13], in assay [14], in assay [15] and in assay [16] was “inactive” in each case.

Take `N#CC(Br)Br`: the Potency entry in [1], in assay [2], in [3], in assay [4], in assay [5] and in assay [6] was “inactive” each time. Moreover, the Potency result (in [7]; in assay [8]; in the assay with Aromatase (Homo sapiens); in assay [9]; in assay [10]; in assay [12]) was “inactive” each time. Further, the Potency entry in assay [13], in assay [15], in assay [16] and in assay [17] was “inactive” in each case. For the same compound, in assay [14], the Potency was 34.2 µM (active).

Consider `CNC(=O)N(C)c1nnc(C(C)(C)C)s1`, for which the Potency result in [1], in assay [2], in assay [3], in assay [4], in [5] and in assay [6] was “inactive” each time. The Potency result (in assay [7]; in assay [8]; in the assay with Aromatase (Homo sapiens); in assay [9]; in [18]; in assay [10]) was “inactive” throughout. The Potency entry in assay [12], in assay [13], in [14], in [15], in assay [16] and in assay [19] was “inactive” throughout.

Take `Cc1ccc2c(c1N)C(=O)c1ccccc1C2=O`: the Potency result (in assay [1]; in assay [2]; in assay [3]; in assay [4]; with Aromatase (Homo sapiens); in assay [11]) was “inactive” each time. The Potency entry in assay [13], in assay [15], in [16], in assay [19] and in assay [17] was “inactive” each time. In addition, the Potency in assay [5] is 389 nM [inconclusive] (active); in assay [6], 3.03 µM (active) and 4.33 µM (active); in assay [8], 30.3 µM (active) and 27.3 µM (active); in assay [9], 43.3 µM (active); in assay [18] it was 3.03 µM (active) and 4.33 µM (active); in assay [10], 27.3 µM (active).

For `O=P(Oc1ccccc1)(Oc1ccccc1)Oc1ccccc1`, the Potency entry in [1], in assay [2], in [3], in assay [4], in [5] and in [7] was “inactive” in each case. For the same compound, the Potency entry (in assay [8]; with Aromatase (Homo sapiens); in [9]; in assay [10]; in assay [11]; in assay [14]) was “inactive” in each case. Besides, the Potency entry in assay [15] and in assay [16] was “inactive” throughout. The Potency in assay [6] was 6.08 µM (active); in assay [17], 24.4 µM (active).

On to `CCCCCCCCC(=O)NCc1ccc(O)c(OC)c1`, for which the Potency in [1] was 54.5 µM (active). Besides, the Potency result in [2], in assay [3], in [4], in [5], in assay [6] and in assay [7] was “inactive” in each case. Further, the Potency result (in [8]; in the assay with Aromatase (Homo sapiens); in assay [9]; in [10]; in [11]; in assay [12]) was “inactive” each time. The Potency entry in [13], in [14], in assay [15], in assay [16], in assay [19] and in assay [17] was “inactive” throughout.

For the compound `CC(C)c1ccc(CO)cc1`, the Potency entry in [1], in assay [2], in [3], in assay [4], in assay [7] and in assay [8] was “inactive” each time. The Potency entry (with Aromatase (Homo sapiens); in assay [9]; in assay [10]; in assay [11]; in [13]; in assay [14]) was “inactive” each time. Besides, the Potency result in assay [15], in assay [16], in [19] and in [17] was “inactive” throughout. The Potency was 43.7 µM [inconclusive] (active) and inactive in [5]; 54.5 µM (active) and inactive in assay [6].
